Among the data in PubChem BioAssay AID1259415 (National Center for Advancing Translational Sciences (NCATS), 2018) are activity change, negative = inhibition values, retold here.

The structures appear in SMILES notation. Out of some 410,000 compounds screened, about 18,000 (4.4%) were called active. Roughly 7% stayed inconclusive and do not appear here. Many of the other results were omitted from the sample, so actives are more common in it than they were. A number with no mark means an inactive call. No stated cut-off is given here; in the data, active means activity change below about -60%; inconclusive means no clear call, values can overlap the other calls; inactive means above about -39%.
On the % scale 0 is the no-effect control and ±100 the full control effect.

The nature of this assay: qHTS Assay for inhibitors of the human cytomegalovirus (HCMV). The following applies: HFF cells, HCMV-luciferase reporter, 72 h; at 57.5 µM; active compounds read low. The essentials: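 Cell-based, HFFs, 1000 cells/well, 16 h 37C; cpds in DMSO + HCMV-luc, MOI 1 PFU/cell; 72 h 37C; OneGlo luminescence after 5 min RT; norm. to buffer vs Salinomycin 10uM.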
`CCOC(=O)c1cc(-c2ccccc2)n(CCC(=O)Nc2ccccc2CC)c1C`: the activity change, negative = inhibition was 30.9%.
Turning to `CCOC(=O)c1ccc(NC(=O)CSc2nc3c([nH]c4ccccc43)c(=O)n2C)cc1`, the activity change, negative = inhibition was -81.7% (active).
With `Cc1ccc(-n2cc3ccc([N+](=O)[O-])cc3n2)cc1` the figure was 46.8%; with `Cc1ccc(-c2noc(-c3nnn(-c4cccc(C(F)(F)F)c4)c3N)n2)cc1`, 15.9%; with `CC1CCN(C(=O)c2cccc(S(=O)(=O)N3CCCc4ccccc43)c2)CC1`, -31.3%.
For `COc1cccc(/C=N/Nc2cc(C)nc(-c3ccccc3O)n2)c1O`, the activity change, negative = inhibition was -95.8% (active).
With `COc1ccc(OC)c(CNC(=O)CN2C(=O)CCn3nc(-c4cn(C)c5ccccc45)cc32)c1` the figure was 3.11%; with `NS(=O)(=O)c1ccc(CNC(=O)c2cc(S(=O)(=O)N3CCOCC3)ccc2N2CCCC2)cc1`, -10.4%.
`CSc1cccc(NC(=O)CN2C(=O)CCc3cc(S(=O)(=O)N4CCCCC4)ccc32)c1`: the activity change, negative = inhibition is 23.2%.
Turning to `COc1ccc2c(c1)c(=Cc1ccc(N(C)C)cc1)c1cc(-c3ccccc3)[n+](C)n12`, the activity change, negative = inhibition is -99.1% (active).
With `Cc1ccsc1CN(C(=O)c1oc2ccc(Br)cc2c1C)C1CCS(=O)(=O)C1` (stereo unspecified) the figure was 30.1%.
With `COc1ccc(C)cc1S(=O)(=O)Nc1cc2c3c(c1)CCC(=O)N3CCC2` the figure was 0.474%; with `COc1ccc(Cc2nc3ccc(C(=O)NCc4ccc(OC)cc4OC)cc3o2)cc1`, -12.1%; with `O=C(CCCN1C(=O)/C(=C/c2ccco2)SC1=S)Nc1ccccc1`, -96.7% (active).
`COc1cccc(CNc2nccn(-c3ccc(OC)c(OC)c3)c2=O)c1`: the activity change, negative = inhibition is 13.5%.
As to `COc1ccc(OCc2ccc(-c3nc(C#N)c(N4CCN(c5ccccc5)CC4)o3)o2)cc1`, the activity change, negative = inhibition is 2.46%.
Turning to `COc1ccc(/C=N/OCc2ccccc2C#N)c(OC)c1`, the activity change, negative = inhibition was 50.3%.
With `COC(=O)C1(C)CC1(c1ccccc1)c1ccccc1` (stereo unspecified) the figure was 13.4%; with `CCOc1cccc(/C=C/c2ccc3ccccc3n2)c1OC(C)=O`, -79.7% (active).
Take `O=C(NCC(c1ccc2c(c1)OCO2)N1CCN(c2ccccc2)CC1)C(=O)Nc1ccccc1F` (stereo unspecified): the activity change, negative = inhibition was 9.73%.
`O=C(c1ccc(N2CCOCC2)c([N+](=O)[O-])c1)N1CCN(S(=O)(=O)c2cccs2)CC1`: the activity change, negative = inhibition is 5.8%.
In the case of `COc1ccc(C(F)(F)F)cc1NC(=O)c1sc2nc(-c3cccs3)ccc2c1N`, the activity change, negative = inhibition is 14.5%.
In the case of `CCOc1ccc(CCNC(=O)c2cc3c(=O)n(C)c4ccccc4c3n2C)cc1`, the activity change, negative = inhibition was -15.3%.
In the case of `C=Cc1ccc(Cn2c(C(=O)O)c(CNC3CCCC3)c3ccc(C)cc32)cc1`, the activity change, negative = inhibition was -2.87%.
`CCOC(=O)C1C(C)C(C(C)(C)C)N(S(=O)(=O)c2ccc(C)cc2)C1c1ccccc1` (stereo unspecified): the activity change, negative = inhibition was -77.2% (active).
Consider `CCC(Oc1ccccc1C)C(=O)Nc1ccc(S(=O)(=O)Nc2cc(C)on2)cc1` (stereo unspecified), for which the activity change, negative = inhibition is 4.11%.
For `O=C(NCCc1ccccc1)c1ccc2c(c1)N(Cc1ccccc1)C(=O)c1ccccc1S2(=O)=O`, the activity change, negative = inhibition is 3.01%.
On to `Cc1ccc(OCC(=O)Nc2ccc(NC(=O)c3cccs3)cc2)c(C)c1`, for which the activity change, negative = inhibition is -90.8% (active).
Turning to `O=C1C=CN2CCCC2CC1` (stereo unspecified), the activity change, negative = inhibition was -5.48%.
In the case of `O=C(Cc1ccccc1Cl)N1CCOCC1`, the activity change, negative = inhibition is -27.3%.
With `CNS(=O)(=O)c1ccc(N2CCCC2=O)c([N+](=O)[O-])c1` the figure was -21%; with `CNC(=O)CN1C(=O)c2cccnc2Sc2ccccc21`, 16.8%; with `Cc1nc(NC(=O)CN(C)S(=O)(=O)c2ccc(Cl)cc2)sc1C`, 12.3%.
In the case of `COCCNC(=O)c1cccc(-c2nc3c(NC4CCCCC4)nccc3[nH]2)c1`, the activity change, negative = inhibition is -4.46%.
On to `Cc1cccc(C(C)C)c1NC(=O)C(NS(=O)(=O)c1cccc2nsnc12)c1ccccc1` (stereo unspecified), for which the activity change, negative = inhibition was -12.4%.
Take `O=C(O)c1ccc2c3c(cccc13)C(=O)N(OS(=O)(=O)c1ccccc1)C2=O`: the activity change, negative = inhibition was -101% (active).
On to `COc1ccccc1Nc1c2c(nc3ccc(NC(=O)/C=C/c4cc(OC)c(OC)c(OC)c4)cc13)CCCC2`, for which the activity change, negative = inhibition is -98.3% (active).
On to `CC1CC(C)CN(C(=O)CSc2nnc(CSc3ncccn3)n2C)C1` (stereo unspecified), for which the activity change, negative = inhibition was -15.8%.
For the compound `CCc1ccc(S(=O)(=O)n2ccnc2)cc1`, the activity change, negative = inhibition was -4.04%.
With `CCC(=O)N1c2ccccc2CC1C(=O)N1CCN(c2ccccc2)CC1` (stereo unspecified) the figure was 2.26%.
With `CC[n+]1c(C)n(-c2ccccc2)c2ccc(NC(C)=O)cc21` the figure was -79.8% (active).
Consider `COc1ccc2[nH]c3c(C)c4cc[n+](C)cc4c(C)c3c2c1`, for which the activity change, negative = inhibition is -97.6% (active).
With `CNc1ccc(-c2nc(-c3ccccc3C)no2)cc1[N+](=O)[O-]` the figure was 63.3%.
For the compound `O=C(CSc1cccc[n+]1[O-])NCCCc1ccccc1`, the activity change, negative = inhibition is -39.5%.
For `Cc1ccc(C)c(OCCC(=O)Nc2cccc(S(=O)(=O)N3CCCC3)c2)c1`, the activity change, negative = inhibition is -23.7%.
For the compound `COc1ccc(C(=O)Nc2ccc(-n3nncc3-c3ccccc3)cc2)cc1OC`, the activity change, negative = inhibition was -6.64%.
As to `COc1ccc(CCNc2nc3c(-c4cccc(F)c4)nnn3c3ccccc23)cc1OC`, the activity change, negative = inhibition is 30.2%.
For `O=C(COC(=O)CCc1nc2ccccc2c(=O)[nH]1)Nc1ccc(N2CCOCC2)cc1`, the activity change, negative = inhibition was -20.5%.
Turning to `CC(C)c1ccc(Nc2ncccc2C#N)cc1`, the activity change, negative = inhibition is 52.9%.
Regarding `COc1ccc2c(c1)C(C)=CC(C)(C)N2C(=O)Nc1ccccc1`, the activity change, negative = inhibition was -99.4% (active).
For `CC1CN(C(=O)N2CCC(C(=O)NCc3ccco3)CC2)c2cc(Cl)ccc2O1` (stereo unspecified), the activity change, negative = inhibition was -3.73%.
Regarding `CN(CCCC(=O)Nc1nccs1)S(=O)(=O)c1ccc(Cl)cc1`, the activity change, negative = inhibition was -64.7% (active).
As to `CC1(C(=O)NNC(=S)NCC2CCCO2)CC1(Cl)Cl` (stereo unspecified), the activity change, negative = inhibition was -5.76%.
As for `CCCCn1cc(S(=O)(=O)c2ccc(OCC)cc2)c(=O)c2cc(OC)c(OC)cc21`, the activity change, negative = inhibition is 44.7%.
Take `CN(c1ccccc1)S(=O)(=O)c1cccc(C(=O)NNC(=O)c2ccncc2)c1`: the activity change, negative = inhibition is -31.6%.
Regarding `COc1ccccc1N1CCN(C(=O)C2CCN(S(=O)(=O)c3c(C)noc3/C=C/c3ccc(C)cc3)CC2)CC1`, the activity change, negative = inhibition is 1.7%.
